Assay results published in PubChem BioAssay (NCI).
Compounds without any hit were thinned out: in the full panel of roughly 83,000, 20% have a hit.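 Cells were grown in 96-well plates and exposed to the test compound at a single concentration for 48 hours; results are reported as percent growth, with values below 10 considered active.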 A number with no mark means an inactive call. Active and inactive are the calls of the source.

system: HL-60(TB) leukemia; assay: NCI-60 one-dose screen, 48 h (100 = growth as untreated, 0 = no growth, -100 = all killed); conditions: 10 µM unless noted

Q: Which growth does the source give for `O=C(NC1CCN(Cc2ccccc2)CC1)c1cc(-c2ccncc2)nc2ccc(Cl)cc12` here?
A: The growth was 15.2%.

Q: With `COc1cc2c(cc1[N+](=O)[O-])-c1ccc([N+](=O)[O-])cc1/C2=N\O` as the molecule, how does the growth read?
A: Its growth is 89.5%.

Q: For `N=c1ccn2c(n1)OC1C(O)C(CO)OC12` (configuration not stated), which growth is on record?
A: The growth was 106%.

Q: `CC(C)c1ccc(C(=O)Nc2sc3cc(O)ccc3c2C#N)cc1` was tested. Which growth did it give?
A: The growth was -6.25% (active).

Q: How did the growth turn out when `O=C(COc1ccc(/C=C2\Cc3ccccc3C2=O)cc1)c1ccc(Cl)cc1` was run?
A: Its growth is 118%.

Q: For `CCCCNC(=O)c1ccc2c(c1)nc(-c1ccccc1)n2C1CCCCC1`, which growth is on record?
A: The growth was 115%.

Q: `C=CC(=O)Nc1cccc(-c2nc(SC)nc(NCc3ccccc3)c2C#N)c1` was tested. Which growth did it give?
A: Its growth is 50%.

Q: With `COc1ccc2[nH]c(C(=O)OCc3ccc4c(Cl)cc(Cl)c(O)c4n3)cc2c1` as the molecule, how does the growth read?
A: Its growth is -30.4% (active).

Q: How did the growth turn out when `COc1cc2c(c(OC)c1OC)C(=O)N[C@@H]1[C@@H](O)[C@@H](O)[C@H](O)C[C@@H]21` was run?
A: The growth was 99.3%.

Q: Which growth does the source give for `N#Cc1c(-c2ccc(Cl)cc2)n(O)c2ccccc12` here?
A: Its growth is -0.349% (active).

Q: With `COc1ccc(C2CC(=O)c3c(nc4ccc(Cl)cc4c3N)C2)cc1` (configuration not stated) as the molecule, how does the growth read?
A: The growth was 99.1%.

Q: `COc1ccc(C2=NN(C(C)=O)C(c3cn(Cc4ccc(Cl)cc4)c4ccccc34)C2)cc1` (configuration not stated) was tested. Which growth did it give?
A: Its growth is 79.5%.

Q: `COc1ccc(-c2nc3sc4c(c3c(=O)[nH]2)CCCCCC4)cc1` was tested. Which growth did it give?
A: Its growth is 29%.

Q: For `CCOC(=O)C1=NN(c2ccc(Cl)cc2)C2C3N(c4ccc(Cl)cc4)N=C(C(=O)OCC)N3c3ccccc3N12` (configuration not stated), which growth is on record?
A: The growth was -67.8% (active).

Q: `CCCCCCOc1ccc(/C=N/NC(N)=S)cc1` was tested. Which growth did it give?
A: The growth was 8.79% (active).

Q: `O=C(/C=C/c1ccc(Cl)cc1)c1ccc(Nc2nc(NCCO)nc(Nc3ccc(Cl)cc3)n2)cc1` was tested. Which growth did it give?
A: The growth was 99.4%.

Q: How did the growth turn out when `COc1ccc2c(O)c(/C=C3\N=Nc4ncccc43)oc2c1C[C@@H]1CCNC[C@H]1F` was run?
A: Its growth is -23.3% (active).

Q: Which growth does the source give for `Nc1ccc(C2=NN(C(=O)c3cc(-c4ccc(Cl)cc4)nc4ccccc34)C(c3ccc(Cl)cc3)C2)cc1` (configuration not stated) here?
A: Its growth is -4.63% (active).

Q: For `CC(=O)Oc1ccc(/C(=C(\C)c2ccc(Cl)cc2)c2ccc(OCCN3CCCCC3)cc2)cc1`, which growth is on record?
A: The growth was 27.4%.

Q: With `COC(=O)[C@@H](Cc1c[nH]c2ccccc12)NC(=O)[C@H](Cc1ccccc1)NCc1ccncc1` as the molecule, how does the growth read?
A: The growth was 80.6%.

Q: Which growth does the source give for `CSC(SC)=C(C#N)c1nc2ccccc2s1` here?
A: Its growth is 44.6%.

Q: With `COc1ccc(C2Nc3nc(SC)nc(N)c3N=C3c4ccccc4CCC32)cc1` (configuration not stated) as the molecule, how does the growth read?
A: Its growth is 71.1%.

Q: Which growth does the source give for `CCOC(=O)C(=CNc1ccccc1Cl)C(=O)OCC` here?
A: Its growth is 86.4%.

Q: For `O=C1NC(=Nc2ccc(O)cc2)S/C1=C\c1cccc(Cl)c1`, which growth is on record?
A: The growth was 22.9%.

Q: For `COc1cccc(-c2nn(-c3ccccc3)cc2-c2ccnc(NCCCNS(=O)(=O)c3ccccc3)c2)c1`, which growth is on record?
A: The growth was 16%.

Q: With `CCCc1c(CC)c(=N)c2ccccc2n1C` as the molecule, how does the growth read?
A: Its growth is 32.7%.

Q: Which growth does the source give for `COc1ccc(-c2nn(C(=O)c3cc(OC)c(OC)c(OC)c3)c3cc(N)ccc23)cc1` here?
A: Its growth is 5.67% (active).
